Laboratory results taken from PubChem BioAssay AID1117292 (Broad Institute, 2014).
Entries with a potency or affinity are not part of this list. Records with an inconclusive call do not appear. Activity calls are given as the source filed them.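 The calls were made as follows: active = compound whose fitted half-maximal dose for signal loss lies within twice the top dose in every replicate test; inconclusive = tests disagree, or flat partial signal loss or poor fit; inactive = every test inactive, flat, rising or too weak.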

molecular target: Endoplasmic reticulum aminopeptidase 1 (Homo sapiens) (UniProt Q9NZ08); assay: blocking ERAP1 cleavage of leucine-AMC substrate – biochemical, fluorescence plate reader, dry powder, dose response (AID 1117292); conditions: purified ERAP1, Leu-AMC fluorescence, 60 min; series mostly up to 50 µM
Sequence (Q9NZ08 whole entry, looked up): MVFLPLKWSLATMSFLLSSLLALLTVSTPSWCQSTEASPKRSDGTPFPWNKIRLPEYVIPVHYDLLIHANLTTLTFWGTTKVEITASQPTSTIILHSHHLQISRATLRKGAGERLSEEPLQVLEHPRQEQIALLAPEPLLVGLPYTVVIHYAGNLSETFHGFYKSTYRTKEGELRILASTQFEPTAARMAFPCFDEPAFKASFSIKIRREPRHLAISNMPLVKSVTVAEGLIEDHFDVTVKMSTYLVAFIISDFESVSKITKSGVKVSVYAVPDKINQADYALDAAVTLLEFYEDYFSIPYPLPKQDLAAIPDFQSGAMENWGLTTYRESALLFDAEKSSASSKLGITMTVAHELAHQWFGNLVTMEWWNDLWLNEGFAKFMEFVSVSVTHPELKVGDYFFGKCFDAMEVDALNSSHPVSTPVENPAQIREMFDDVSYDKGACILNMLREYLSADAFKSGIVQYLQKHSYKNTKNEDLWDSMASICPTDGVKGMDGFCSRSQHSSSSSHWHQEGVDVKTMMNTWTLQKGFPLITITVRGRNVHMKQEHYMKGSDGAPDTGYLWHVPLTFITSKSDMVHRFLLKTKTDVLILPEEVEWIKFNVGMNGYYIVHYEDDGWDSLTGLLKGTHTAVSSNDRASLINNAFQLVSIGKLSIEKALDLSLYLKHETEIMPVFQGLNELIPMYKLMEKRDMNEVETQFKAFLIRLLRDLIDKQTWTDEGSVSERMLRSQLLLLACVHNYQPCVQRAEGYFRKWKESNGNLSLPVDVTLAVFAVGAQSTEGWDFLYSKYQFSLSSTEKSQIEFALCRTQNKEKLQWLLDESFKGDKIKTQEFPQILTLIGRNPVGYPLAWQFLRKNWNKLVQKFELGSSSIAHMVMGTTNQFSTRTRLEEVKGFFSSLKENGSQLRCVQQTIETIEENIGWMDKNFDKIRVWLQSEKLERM

outcome, inactive:
COc1ccc(C(=O)Nc2cccc(C(F)(F)F)c2)cc1S(=O)(=O)O, Cc1ccc(NC(=O)NC2(C(=O)N3CCN(c4ccccc4)CC3)CCCCC2)cc1, COc1ccc(S(=O)(=O)Nc2cc(C(F)(F)F)ccc2N2CCCCC2)cc1, CC(=O)N1CCN(C(=O)CNC(=O)Nc2ccc(C)cc2)CC1, O=S(=O)(Nc1cc(C(F)(F)F)ccc1N1CCCCC1)c1ccc(-c2ccccc2)cc1, CC(=O)N1CCN(C(=O)C2(NC(=O)Nc3ccc(F)cc3)CCCC2)CC1, CC(=O)N1CCN(C(=O)C2(NC(=O)Nc3cccc(F)c3)CCCCC2)CC1, Cn1cnc(S(=O)(=O)Nc2cc(C(F)(F)F)ccc2N2CCCCC2)c1, CC(=O)N1CCN(C(=O)C2(NC(=O)Nc3ccc(C(F)(F)F)cc3)CCCC2)CC1, CC(=O)N1CCN(C(=O)C2(NC(=O)Nc3ccc(C(F)(F)F)cc3)CCCCC2)CC1, CC(=O)N1CCN(C(=O)C2(NC(=O)NC(C)(C)C)CCCCC2)CC1, O=[N+]([O-])c1ccc(S(=O)(=O)Nc2cc(C(F)(F)F)ccc2N2CCCCC2)c([N+](=O)[O-])c1, COc1ccc(C(=O)O)cc1S(=O)(=O)Nc1cc(C(F)(F)F)ccc1N(C)C, CC(=O)N1CCN(C(=O)C2(NC(=O)Nc3cccc(C(F)(F)F)c3)CCCCC2)CC1, CC(=O)N1CCN(C(=O)C2(NC(=O)Nc3ccc(F)cc3)CCCCC2)CC1, COc1ccc(C(=O)Nc2ccccc2N2CCCCC2)cc1S(=O)(=O)O, CC(=O)N1CCN(C(=O)C2(NC(=O)NCCc3ccccc3)CCCCC2)CC1, CC(=O)N1CCN(C(=O)C2(NC(=O)Nc3ccc(C(C)C)cc3)CCCCC2)CC1, CC(=O)N1CCN(C(=O)C2(NC(=O)Nc3ccc(C)cc3)CC2)CC1, COc1ccc(C(=O)Nc2cc(C(F)(F)F)ccc2N2CCOCC2)cc1S(=O)(=O)O, Cc1ccccc1S(=O)(=O)Nc1cc(C(F)(F)F)ccc1N1CCCCC1, O=S(=O)(Nc1cc(C(F)(F)F)ccc1N1CCCCC1)c1ccccc1
